# Measurements reported in PubChem BioAssay AID720597 (Broad Institute, 2013).
# Potency and affinity values are given separately. Values without a mark were called inactive.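 Rule for the calls: active = fitted half-maximal dose no more than twice the top valid tested dose, for compounds that lower signal; inconclusive = fit invalid, or curve flat with activity between -70 and -30; inactive = potency past limit, curve flat within ±30, or signal increasing.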
# Molecular target: NAD-dependent protein deacylase sirtuin-5, mitochondrial (Homo sapiens) (UniProt Q9NXA8)
# Assay: SIRT5 deacylase inhibitors, dose response, biochemical, fluorescence imaging, cherry-pick, set 6 (AID 720597);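 note: lower AMC signal can also come from blocking the trypsin step; 0% = median of neutral control wells and -100% = median of positive control wells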
# Conditions: Purified SirT5, succinyl-peptide-AMC/trypsin fluorescence; series mostly up to 15 µM; activity change, negative = inhibition: at the top concentration
# NAD-dependent protein deacylase sirtuin-5, mitochondrial (Homo sapiens), sequence (Q9NXA8 whole entry, looked up): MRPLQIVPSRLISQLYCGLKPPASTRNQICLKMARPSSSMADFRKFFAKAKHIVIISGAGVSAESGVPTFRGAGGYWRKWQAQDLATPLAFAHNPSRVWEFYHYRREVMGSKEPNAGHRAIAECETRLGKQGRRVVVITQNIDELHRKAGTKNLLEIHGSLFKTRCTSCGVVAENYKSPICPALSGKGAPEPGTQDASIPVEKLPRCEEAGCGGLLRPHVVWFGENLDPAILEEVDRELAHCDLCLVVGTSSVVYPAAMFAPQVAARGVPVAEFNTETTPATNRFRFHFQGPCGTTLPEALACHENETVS
row,SMILES,"activity change, negative = inhibition"
1,CN(C)C(=O)c1cccc(-c2ccc([C@@H]3[C@@H](CO)N4CCCCN(S(C)(=O)=O)C[C@@H]34)cc2)c1,19.7%
2,CCC(=O)NC[C@H]1[C@@H](c2ccccc2)[C@H](CO)N1C(=O)C1CCC1,-5.07%
3,CC(=O)N(C)C[C@@H]1Oc2ncc(C#Cc3cccc(F)c3)cc2C(=O)N([C@H](C)CO)C[C@H]1C,18.7%
4,Cc1cc(C)cc(NC(=O)C2CC(=O)n3ncnc3N2)c1 (stereo not given),-3.96% [at 18 µM]
5,C[C@H]1CN([C@@H](C)CO)C(=O)Cc2cc(NC(=O)Nc3ccc(F)cc3)ccc2O[C@H]1CN(C)C,-2.82% [at 16 µM]
6,Cc1ccc(S(=O)(=O)N(C)C[C@@H]2OCCCC[C@H](C)Oc3ccc(NS(=O)(=O)c4ccc(F)cc4)cc3C(=O)N([C@H](C)CO)C[C@@H]2C)cc1,-20.2%
7,CCCN(C)C[C@@H]1Oc2cc(-c3ccccc3OC)ccc2S(=O)(=O)N([C@H](C)CO)C[C@@H]1C,39%
8,COc1ccccc1C#Cc1cnc2c(c1)C(=O)N([C@@H](C)CO)C[C@H](C)[C@@H](CN(C)C)O2,-8.09%
9,CCCN1C[C@H](C)[C@@H](OC)CN(C)C(=O)c2cc(NS(=O)(=O)c3ccccc3)ccc2OC[C@H]1C,-6.09%
10,CC(C)CC#Cc1ccc2c(c1)O[C@@H](CN(C)Cc1ccccc1F)[C@H](C)CN([C@H](C)CO)S2(=O)=O,-18.7%
11,C[C@@H]1CCCCO[C@H](CN(C)C(=O)Nc2ccc(C(F)(F)F)cc2)[C@H](C)CN([C@H](C)CO)C(=O)c2cc(NS(=O)(=O)c3ccc(Cl)cc3)ccc2O1,-24.1%
12,C[C@H](CO)N1C[C@H](C)[C@H](CN(C)S(=O)(=O)c2ccc(Cl)cc2)OCCCC[C@H](C)Oc2ccc(NS(=O)(=O)c3ccc(F)cc3)cc2C1=O,-7.61%
13,C[C@H]1CN([C@@H](C)CO)C(=O)c2cc(NC(=O)CCN3CCOCC3)ccc2O[C@H]1CN(C)C(=O)Nc1ccc2c(c1)OCO2,4.04%
14,COc1ccc(S(=O)(=O)N(C)C[C@@H]2OCCCC[C@H](C)Oc3ccc(NS(=O)(=O)c4ccc(Cl)cc4)cc3C(=O)N([C@@H](C)CO)C[C@H]2C)cc1,-14.2%
15,C[C@@H]1CN([C@H](C)CO)S(=O)(=O)c2ccc(C#Cc3cccc(F)c3)cc2O[C@@H]1CN(C)S(=O)(=O)c1ccccc1F,40.1%
16,C[C@@H]1CN([C@@H](C)CO)C(=O)c2cc(NS(=O)(=O)c3ccc(Cl)cc3)ccc2O[C@@H](C)CCCCO[C@@H]1CN(C)C(=O)Nc1ccc(C(F)(F)F)cc1,-0.902%
17,C[C@H](CO)N1C[C@H](C)[C@H](CN(C)C(=O)c2ccccc2F)Oc2ncc(Br)cc2C1=O,-2.09%
18,COc1cccc(NC(=O)N(C)C[C@H]2Oc3ncc(C4=CCCCC4)cc3C(=O)N([C@H](C)CO)C[C@@H]2C)c1,14.6%
19,COc1cccc(S(=O)(=O)N(C)C[C@H]2Oc3cc(C4=CCCCC4)ccc3S(=O)(=O)N([C@H](C)CO)C[C@@H]2C)c1,-20.5%
20,CCC(=O)N1[C@H](CO)[C@H](c2ccc(-c3ccccc3)cc2)[C@H]1CN(CC)C(C)=O,2.76%

row,SMILES,"activity change, negative = inhibition"
1,COc1ccc(S(=O)(=O)Nc2ccc3c(c2)CC(=O)N([C@H](C)CO)C[C@H](C)[C@@H](CN(C)CC2CCCCC2)O3)cc1,24.7%
2,C[C@H]1CN([C@@H](C)CO)S(=O)(=O)c2ccc(-c3cccc(F)c3)cc2O[C@@H]1CN(C)S(=O)(=O)c1ccc(F)cc1,4.42%
3,C[C@@H]1CN([C@H](C)CO)C(=O)c2c(c3ccccc3n2C)-c2ccccc2CO[C@H]1CN(C)S(=O)(=O)c1ccc([N+](=O)[O-])cc1,21.9%
4,Cc1noc(C)c1S(=O)(=O)Nc1ccc2c(c1)C(=O)N([C@H](C)CO)C[C@@H](C)[C@@H](CN(C)Cc1ccc(C(F)(F)F)cc1)OCCCC[C@@H](C)O2,2.73%
5,C=CCOC(=O)[C@@H]1[C@H]2C(=O)O[C@H](c3ccccc3)[C@H](c3ccccc3)N2[C@H](c2ccc(OCCOC(=O)[C@@H]3C[C@@H]4C(=O)N[C@@H](Cc5ccccc5)C(=O)N4[C@@H]3c3ccc(O)cc3)cc2)[C@@]12C(=O)Nc1ccc(I)cc12,12%
6,COc1cccc(NC(=O)N2CC(=O)N3[C@H](CO)[C@H](c4ccc(C#CCC5CCCC5)cc4)[C@@H]3C2)c1,-10.9%
7,CN(C)C(=O)c1cccc(-c2ccc([C@H]3[C@H]4CN(S(C)(=O)=O)CCCCN4[C@H]3CO)cc2)c1,-11.1%
8,O=C(NCC[C@@H]1CC[C@@H](NS(=O)(=O)c2cccc(F)c2)[C@@H](CO)O1)C1CCOCC1,23.3%
9,C[C@@H](O)C#Cc1ccc([C@H]2[C@H](CO)N3CCCCN(CC4CC4)C[C@@H]23)cc1,-7.08%
10,COc1cccc(NC(=O)N2CC(=O)N3[C@H](CO)[C@@H](c4ccc(C#CCC5CCCC5)cc4)[C@H]3C2)c1,-27%
11,CC(C)CC#Cc1ccc2c(c1)O[C@@H](CN(C)C(=O)c1cccc(F)c1)[C@H](C)CN([C@@H](C)CO)S2(=O)=O,-9.35%
12,C[C@H]1CN([C@@H](C)CO)S(=O)(=O)c2ccc(C#Cc3ccc(F)cc3)cc2O[C@@H]1CN(C)S(C)(=O)=O,8.38%
13,C[C@@H]1CN([C@@H](C)CO)C(=O)c2cc(NC(=O)CCN3CCOCC3)ccc2O[C@H]1CN(C)Cc1ccc(C(F)(F)F)cc1,-9.07%
14,C[C@H]1CN([C@@H](C)CO)S(=O)(=O)c2ccc(-c3cncnc3)cc2O[C@H]1CN(C)Cc1ccccn1,6.87%
15,COc1ccc(S(=O)(=O)Nc2ccc3c(c2)C(=O)N([C@H](C)CO)C[C@@H](C)[C@H](CN(C)S(=O)(=O)c2ccccc2)OCCCC[C@@H](C)O3)cc1,-23.2%
16,CN(C)C(=O)[C@@H]1[C@@H](CO)[C@@H]2Cn3c(ccc(-c4ccccc4)c3=O)[C@@H]2N1Cc1ccccc1,-1.33%
17,COc1ccc(S(=O)(=O)Nc2ccc3c(c2)CC(=O)N([C@@H](C)CO)C[C@@H](C)[C@H](CN(C)S(=O)(=O)c2ccc(C)cc2)O3)cc1,-19.5%
18,COc1ccc(S(=O)(=O)Nc2ccc3c(c2)C(=O)N([C@@H](C)CO)C[C@H](C)[C@@H](CN(C)Cc2ccc(C(F)(F)F)cc2)OCCCC[C@H](C)O3)cc1,-3.79%
19,CO[C@@H]1CC[C@@H]2CCN(C)C(=O)C[C@H](c3ccccc3)CN(C)C(=O)c3cccc(C#N)c3OC[C@@H]1O2,-15.7%
20,CN(C)C(=O)c1cccc(-c2ccc([C@H]3[C@@H](CO)N4CCCCN(S(C)(=O)=O)C[C@@H]34)cc2)c1,9.06%
